Results from PubChem BioAssay AID1159580 (chemical genetic matrix, 2015).
Where “and” joins values, the source holds several entries; their conditions need not be identical. Equal entries are not always repeated. Hit rate of the full screen: of about 5,500 compounds, about 2,000 (36%) were called active. Not shown: some 18% with an inconclusive outcome. No stated cut-off is given here; in the data, active means normalized growth mostly below about 0.91 (no sharp cut-off); inconclusive means no clear call, values can overlap the other calls; inactive means mostly above about 0.92. The list shows a part of the results.

Test: chemical genetic growth profiling, strain panel (AID 1159580);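 further: tested at 20 µM; growth read once vehicle control cultures reached saturation at 30 °C; 1 = growth at the plate median or of vehicle wells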
Conditions: S. cerevisiae deletion strains, growth OD

Measured: normalized growth

NC[C@H]1O[C@H](O[C@H]2[C@H](O)[C@@H](O[C@H]3O[C@H](CO)[C@@H](O)[C@H](N)[C@H]3O)[C@H](N)C[C@@H]2N)[C@H](N)[C@@H](O)[C@@H]1O
inactive: locus YAL021C, strain ccr4, stronger effect = lower value 0.999 | locus YAL026C, strain drs2, stronger effect = lower value 0.992 | locus YAL030W, strain snc1, stronger effect = lower value 0.996 | locus YBL061C, strain skt5, stronger effect = lower value 0.992 | locus YBR009C, strain hhf1, stronger effect = lower value 1.03 | locus YBR021W, strain FUR4, stronger effect = lower value 0.902 | locus YBR023C, strain chs3, stronger effect = lower value 1 | locus YBR171W, strain sec66, stronger effect = lower value 0.989 | locus YBR229C, strain ROT2, stronger effect = lower value 0.995 | locus YBR231C, strain swc5, stronger effect = lower value 0.997 | locus YBR279W, strain paf1, stronger effect = lower value 0.993 | locus YCL011C, strain gbp2, stronger effect = lower value 0.998 | locus YCL016C, strain dcc1, stronger effect = lower value 1.01 | locus YCL029C, strain bik1, stronger effect = lower value 0.977 | locus YCL061C, strain MRC1, stronger effect = lower value 0.993 | locus YCL069W, strain vba3, stronger effect = lower value 0.989 | locus YCR088W, strain abp1, stronger effect = lower value 0.992 | locus YDL005C, strain med2, stronger effect = lower value 0.992 | locus YDL035C, strain GPR1, stronger effect = lower value 0.99 | locus YDL040C, strain nat1, stronger effect = lower value 0.997 | locus YDL074C, strain BRE1, stronger effect = lower value 0.955 | locus YDL101C, strain DUN1, stronger effect = lower value 0.991 | locus YDL185W, strain tfp1, stronger effect = lower value 0.95 | locus YDL192W, strain arf1, stronger effect = lower value 1 | locus YDR001C, strain nth1, stronger effect = lower value 0.989 | locus YDR069C, strain doa4, stronger effect = lower value 0.99 | locus YDR101C, strain arx1, stronger effect = lower value 0.943 | locus YDR137W, strain rgp1, stronger effect = lower value 1.01 | locus YDR150W, strain NUM1, stronger effect = lower value 0.98 | locus YDR159W, strain sac3, stronger effect = lower value 0.983 | locus YDR162C, strain NBP2, stronger effect = lower value 1.01 | locus YDR195W, strain ref2 0.937 | locus YDR297W, strain sur2, stronger effect = lower value 0.986 | locus YDR318W, strain mcm21, stronger effect = lower value 1 | locus YDR334W, strain swr1, stronger effect = lower value 0.985 | locus YDR335W, strain msn5, stronger effect = lower value 0.994 | locus YDR388W, stronger effect = lower value 0.98 | locus YDR392W, strain spt3, stronger effect = lower value 1.04 | locus YDR502C, strain sam2, stronger effect = lower value 1.01 | locus YEL003W, strain gim4, stronger effect = lower value 0.991 | locus YEL037C, strain rad23, stronger effect = lower value 1 | locus YEL061C, strain CIN8 (second series), stronger effect = lower value 0.982 | locus YEL061C, strain CIN8, stronger effect = lower value 0.996 | locus YER015W, strain faa2, stronger effect = lower value 1 | locus YER016W, strain bim1, stronger effect = lower value 0.988 | locus YER110C, stronger effect = lower value 0.957 | locus YER111C, strain swi4, stronger effect = lower value 0.998 | locus YER155C, strain BEM2 (second series), stronger effect = lower value 0.993 | locus YER155C, strain BEM2, stronger effect = lower value 0.994 | locus YER167W, strain BCK2, stronger effect = lower value 1 | locus YFR010W, strain ubp6, stronger effect = lower value 0.987 | locus YGL078C, strain dbp3, stronger effect = lower value 0.99 | locus YGL086W, strain mad1, stronger effect = lower value 0.952 | locus YGL167C, strain pmr1, stronger effect = lower value 1 | locus YGL173C, strain kem1, stronger effect = lower value 0.99 | locus YGL227W, strain vid30, stronger effect = lower value 0.984 | locus YGL240W, strain doc1, stronger effect = lower value 0.985 | locus YGL248W, strain PDE1, stronger effect = lower value 1.02 | locus YGL253W, strain hxk2, stronger effect = lower value 0.993 | locus YGR078C, strain PAC10, stronger effect = lower value 1.01 | locus YGR135W, strain pre9, stronger effect = lower value 1.01 | locus YGR252W, strain gcn5, stronger effect = lower value 1.18 | locus YHR013C, strain ard1, stronger effect = lower value 1 | locus YHR027C, strain rpn1, stronger effect = lower value 0.989 | locus YHR030C, strain SLT2, stronger effect = lower value 0.978 and 1.08 | locus YHR079C, strain IRE1 (second series), stronger effect = lower value 0.974 | locus YHR079C, strain IRE1, stronger effect = lower value 1.07 | locus YHR094C, strain hxt1, stronger effect = lower value 0.992 | locus YHR129C, strain ARP1, stronger effect = lower value 0.997 | locus YHR142W, strain chs7, stronger effect = lower value 0.991 | locus YHR200W, strain rpn10, stronger effect = lower value 0.98 | locus YIL066C, strain RNR3, stronger effect = lower value 0.99 | locus YIL073C, strain SPO22, stronger effect = lower value 0.915 | locus YIL125W, strain kgd1, stronger effect = lower value 0.974 | locus YIR030C, strain dcg1, stronger effect = lower value 1 | locus YJL092W, strain hpr5, stronger effect = lower value 0.986 | locus YJL095W, strain BCK1 (second series), stronger effect = lower value 0.994 | locus YJL095W, strain BCK1, stronger effect = lower value 1.04 and 1.07 | locus YJL115W, strain asf1, stronger effect = lower value 0.988 | locus YJL129C, strain trk1, stronger effect = lower value 0.988 | locus YJL134W, strain LCB3, stronger effect = lower value 0.976 | locus YJL154C, strain vps35, stronger effect = lower value 0.994 | locus YJL164C, strain tpk1, stronger effect = lower value 1 | locus YJL166W, strain qcr8, stronger effect = lower value 0.996 | locus YJL168C, strain set2, stronger effect = lower value 0.984 | locus YJL187C, strain SWE1 (second series), stronger effect = lower value 1.01 | locus YJR043C, strain POL32, stronger effect = lower value 1.01 | locus YJR066W, strain TOR1, stronger effect = lower value 1.02 | locus YKL009W, strain mrt4, stronger effect = lower value 0.97 | locus YKL068W, stronger effect = lower value 0.966 | locus YKL085W, strain MDH1 (second series), stronger effect = lower value 0.993 | locus YKL085W, strain MDH1, stronger effect = lower value 0.993 | locus YKL160W, strain elf1, stronger effect = lower value 0.994 | locus YKR001C, strain vps1, stronger effect = lower value 0.986 | locus YKR026C, strain gcn3, stronger effect = lower value 0.984 | locus YKR091W, strain srl3, stronger effect = lower value 0.983 | locus YLL001W, strain dnm1, stronger effect = lower value 0.988 | locus YLL026W, stronger effect = lower value 1 | locus YLL041C, strain sdh2, stronger effect = lower value 1.01 | locus YLR027C, strain aat2, stronger effect = lower value 0.999 | locus YLR039C, strain RIC1, stronger effect = lower value 1.01 | locus YLR058C, strain SHM2, stronger effect = lower value 0.999 | locus YLR102C, strain apc9, stronger effect = lower value 0.973 | locus YLR113W, strain HOG1, stronger effect = lower value 1.04 | locus YLR221C, strain rsa3, stronger effect = lower value 0.997 | locus YLR258W, strain gsy2, stronger effect = lower value 0.995 | locus YLR262C, strain YPT6 (second series), stronger effect = lower value 1.02 | locus YLR262C, strain YPT6, stronger effect = lower value 0.984 | locus YLR268W, strain sec22, stronger effect = lower value 0.959 | locus YLR320W, strain mms22, stronger effect = lower value 1 | locus YLR330W, strain CHS5, stronger effect = lower value 0.984 | locus YLR342W, strain FKS1 (second series), stronger effect = lower value 0.999 | locus YLR342W, strain FKS1, stronger effect = lower value 0.988 | locus YLR357W, strain rsc2, stronger effect = lower value 0.992 | locus YLR370C, strain arc18, stronger effect = lower value 1.02 | locus YLR371W, strain rom2, stronger effect = lower value 0.996 | locus YLR384C, strain iki3, stronger effect = lower value 1.01 | locus YLR418C, strain cdc73, stronger effect = lower value 1.06 | locus YML016C, strain PPZ1, stronger effect = lower value 0.992 | locus YML032C, strain rad52, stronger effect = lower value 1.04 | locus YML120C, strain ndi1, stronger effect = lower value 0.994 | locus YML124C, strain tub3, stronger effect = lower value 0.991 | locus YMR058W, strain fet3, stronger effect = lower value 0.997 | locus YMR078C, strain ctf18, stronger effect = lower value 1.01 | locus YMR125W, strain sto1, stronger effect = lower value 1.01 | locus YMR129W, stronger effect = lower value 0.99 | locus YMR205C, strain PFK2, stronger effect = lower value 1 | locus YMR223W, strain ubp8, stronger effect = lower value 1.02 | locus YMR231W, strain pep5, stronger effect = lower value 0.997 | locus YMR263W, strain SAP30, stronger effect = lower value 0.992 | locus YMR307W, strain GAS1, stronger effect = lower value 1.16 | locus YNL067W, strain RPL9B, stronger effect = lower value 1.01 | locus YNL071W, strain lat1, stronger effect = lower value 0.998 | locus YNL183C, strain NPR1, stronger effect = lower value 1.02 | locus YNL209W, strain ssb2, stronger effect = lower value 0.992 | locus YNL233W, strain BNI4, stronger effect = lower value 1.01 | locus YNL248C, strain rpa49, stronger effect = lower value 1 | locus YNL250W, strain rad50, stronger effect = lower value 0.96 | locus YNL271C, strain bni1, stronger effect = lower value 0.997 | locus YNL298W, strain CLA4, stronger effect = lower value 0.984 | locus YNL307C, strain MCK1, stronger effect = lower value 0.981 | locus YNL322C, strain KRE1 (second series), stronger effect = lower value 1 | locus YNR049C, strain mso1, stronger effect = lower value 1.02 | locus YNR052C, strain pop2, stronger effect = lower value 1 | locus YOL012C, strain htz1 1.19 | locus YOL147C, strain pex11, stronger effect = lower value 0.989 | locus YOR001W, strain rrp6, stronger effect = lower value 1.01 | locus YOR061W, strain CKA2, stronger effect = lower value 1 | locus YOR069W, strain VPS5, stronger effect = lower value 0.986 | locus YOR070C, strain gyp1, stronger effect = lower value 1.01 | locus YOR080W, strain dia2, stronger effect = lower value 1 | locus YOR083W, strain WHI5, stronger effect = lower value 1.01 | locus YOR106W, strain vam3, stronger effect = lower value 1.02 | locus YOR136W, strain idh2, stronger effect = lower value 0.972 | locus YOR184W, strain ser1, stronger effect = lower value 0.972 | locus YOR231W, strain MKK1, stronger effect = lower value 1.04 | locus YOR265W, strain rbl2, stronger effect = lower value 1 | locus YOR270C, strain vph1, stronger effect = lower value 0.968 | locus YOR290C, strain snf2, stronger effect = lower value 1 | locus YOR316C, strain cot1, stronger effect = lower value 0.978 | locus YPL051W, strain arl3, stronger effect = lower value 1 | locus YPL055C, strain LGE1, stronger effect = lower value 1.01 | locus YPL078C, strain atp4, stronger effect = lower value 1.02 | locus YPL106C, strain sse1, stronger effect = lower value 1.01 | locus YPL240C, strain hsp82, stronger effect = lower value 0.988 | locus YPL256C, strain CLN2, stronger effect = lower value 1.08 | locus YPR119W, strain clb2, stronger effect = lower value 0.993 | locus YPR141C, strain kar3, stronger effect = lower value 0.982 | locus YPR163C, strain tif3, stronger effect = lower value 0.998 | locus YPR167C, strain met16, stronger effect = lower value 0.991 | strain wtn01, stronger effect = lower value 0.948
